Assay results as given in PMC11006913.
Positions count from the first letter of the chain named.

Columns and labels:
Experiment in all cases: PBM; 200 nM protein, PBS
Details in all cases: dsDNA, one strand shown
SIX6 [1] = molecular target: T1, SIX6 (Homo sapiens, UniProt O95475 114-200, L167I)
T1 sequence: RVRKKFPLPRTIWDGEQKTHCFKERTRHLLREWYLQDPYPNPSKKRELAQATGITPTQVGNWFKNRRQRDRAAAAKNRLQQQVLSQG

SIX6 [2] = molecular target: T2, SIX6 (Homo sapiens, UniProt O95475 114-200, H141N)
T2 sequence: T1 sequence with H28N, I54L

SIX6 [3] = molecular target: T3, SIX6 (Homo sapiens, UniProt O95475 114-200, T165A)
T3 sequence: T1 sequence with T52A, I54L

SIX6 [4] = molecular target: T4, SIX6 (Homo sapiens, UniProt O95475 114-200, T165I)
T4 sequence: T1 sequence with T52I, I54L

SIX6 [5] = molecular target: T5, SIX6 (Homo sapiens, UniProt O95475 114-200, L167M)
T5 sequence: T1 sequence with I54M

SIX6 [6] = molecular target: T6, SIX6 (Homo sapiens, UniProt O95475 114-200, T165G)
T6 sequence: T1 sequence with T52G, I54L

SIX6 [7] = molecular target: T7, SIX6 (Homo sapiens, UniProt O95475 114-200, L167V)
T7 sequence: T1 sequence with I54V

SIX6 [8] = molecular target: T8, SIX6 (Homo sapiens, UniProt O95475 114-200)
T8 sequence: T1 sequence with I54L

SIX6 [9] = molecular target: T9, SIX6 (Homo sapiens, UniProt O95475 114-200, T165P)
T9 sequence: T1 sequence with T52P, I54L

SIX6 [10] = molecular target: T10, SIX6 (Homo sapiens, UniProt O95475 114-200, T139Q)
T10 sequence: T1 sequence with T26Q, I54L

SIX6 [11] = molecular target: T11, SIX6 (Homo sapiens, UniProt O95475 114-200, L143M)
T11 sequence: T1 sequence with L30M, I54L

SIX6 [12] = molecular target: T12, SIX6 (Homo sapiens, UniProt O95475 114-200, L143I)
T12 sequence: T1 sequence with L30I, I54L

HOXA7 [13] = molecular target: HOXA7 (Homo sapiens, UniProt P31268 116-202)
PROP1 [14] = molecular target: PROP1 (Homo sapiens, UniProt O75360 56-141)
PROP1 [15] = molecular target: PROP1 (Homo sapiens, UniProt O75360 56-141, R99H)
PROP1 [16] = molecular target: PROP1 (Homo sapiens, UniProt O75360 56-141, F88S)
HOXA7 [17] = molecular target: HOXA7 (Homo sapiens, UniProt P31268 116-202, W177C)
NKX2-6 [18] = molecular target: T13, NKX2-6 (Homo sapiens, UniProt A6NCS4 118-204, R150C)
T13 sequence: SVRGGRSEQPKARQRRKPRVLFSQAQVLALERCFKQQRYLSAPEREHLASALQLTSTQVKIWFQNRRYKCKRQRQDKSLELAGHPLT

HOXD13 [19] = molecular target: HOXD13 (Homo sapiens, UniProt P35453 263-343, T313R)
HOXD13 [20] = molecular target: HOXD13 (Homo sapiens, UniProt P35453 263-343)
HOXD13 [21] = molecular target: HOXD13 (Homo sapiens, UniProt P35453 263-343, T313A)
NKX2-6 [22] = molecular target: T14, NKX2-6 (Homo sapiens, UniProt A6NCS4 118-204)
T14 sequence: T13 sequence with C33R

NKX2-6 [23] = molecular target: T15, NKX2-6 (Homo sapiens, UniProt A6NCS4 118-204, F151L)
T15 sequence: T13 sequence with C33R, F34L

VAX1 [24] = molecular target: VAX1 (Homo sapiens, UniProt Q5SQQ9 86-172)
VAX1 [25] = molecular target: VAX1 (Homo sapiens, UniProt Q5SQQ9 86-172, T142I)
VAX1 [26] = molecular target: VAX1 (Homo sapiens, UniProt Q5SQQ9 86-172, K157R)
NKX3-2 [27] = molecular target: NKX3-2 (Homo sapiens, UniProt P78367 192-278, P234S)
NKX3-2 [28] = molecular target: NKX3-2 (Homo sapiens, UniProt P78367 192-278)
NKX3-2 (Homo sapiens, UniProt P78367 192-278), sequence (P78367 192-278): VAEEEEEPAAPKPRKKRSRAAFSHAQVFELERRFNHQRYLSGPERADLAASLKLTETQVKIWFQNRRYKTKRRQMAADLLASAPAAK

HOXD13 (Homo sapiens, UniProt P35453 263-343, T313R), sequence (P35453 263-343 T313R): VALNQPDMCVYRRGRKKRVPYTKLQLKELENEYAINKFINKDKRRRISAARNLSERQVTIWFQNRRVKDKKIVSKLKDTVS
PROP1 (Homo sapiens, UniProt O75360 56-141, F88S), sequence (O75360 56-141 F88S): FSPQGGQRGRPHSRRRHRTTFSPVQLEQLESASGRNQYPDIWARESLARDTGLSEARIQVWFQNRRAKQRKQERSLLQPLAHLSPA
HOXD13 (Homo sapiens, UniProt P35453 263-343, T313A), sequence (P35453 263-343 T313A): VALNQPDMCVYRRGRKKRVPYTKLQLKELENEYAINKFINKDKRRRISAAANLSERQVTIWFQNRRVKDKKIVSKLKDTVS
PROP1 (Homo sapiens, UniProt O75360 56-141), sequence (O75360 56-141): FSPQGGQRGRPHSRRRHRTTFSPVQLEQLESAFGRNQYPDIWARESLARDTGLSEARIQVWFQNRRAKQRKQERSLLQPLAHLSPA
HOXD13 (Homo sapiens, UniProt P35453 263-343), sequence (P35453 263-343): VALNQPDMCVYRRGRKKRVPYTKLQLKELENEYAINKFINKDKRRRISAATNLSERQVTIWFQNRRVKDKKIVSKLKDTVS
PROP1 (Homo sapiens, UniProt O75360 56-141, R99H), sequence (O75360 56-141 R99H): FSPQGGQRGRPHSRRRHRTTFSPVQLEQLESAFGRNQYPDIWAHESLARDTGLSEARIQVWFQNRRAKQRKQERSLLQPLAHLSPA
NKX3-2 (Homo sapiens, UniProt P78367 192-278, P234S), sequence (P78367 192-278 P234S): as the sequence (P78367 192-278) above, with P43S counted along it
VAX1 (Homo sapiens, UniProt Q5SQQ9 86-172), sequence (Q5SQQ9 86-172): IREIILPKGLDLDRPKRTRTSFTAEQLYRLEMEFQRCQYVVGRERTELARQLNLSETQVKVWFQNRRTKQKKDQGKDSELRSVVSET
VAX1 (Homo sapiens, UniProt Q5SQQ9 86-172, T142I), sequence (Q5SQQ9 86-172 T142I): as the sequence (Q5SQQ9 86-172) above, with T57I counted along it
VAX1 (Homo sapiens, UniProt Q5SQQ9 86-172, K157R), sequence (Q5SQQ9 86-172 K157R): as the sequence (Q5SQQ9 86-172) above, with K72R counted along it
HOXA7 (Homo sapiens, UniProt P31268 116-202, W177C), sequence (P31268 116-202 W177C): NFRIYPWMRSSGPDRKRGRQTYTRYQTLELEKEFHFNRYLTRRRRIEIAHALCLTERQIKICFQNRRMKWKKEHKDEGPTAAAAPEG
HOXA7 (Homo sapiens, UniProt P31268 116-202), sequence (P31268 116-202): as the sequence (P31268 116-202 W177C) above, with C62W counted along it

## ATATCACG
SIX6 [1]
  binding signal: 11.1 upbm affinity estimate (log intensity, higher = more binding, comparable within an allelic series)
SIX6 [2]
  binding signal: 11.1 upbm affinity estimate (log intensity, higher = more binding, comparable within an allelic series)
SIX6 [3]
  binding signal: 11 upbm affinity estimate (log intensity, higher = more binding, comparable within an allelic series)
SIX6 [4]
  binding signal: 10.9 upbm affinity estimate (log intensity, higher = more binding, comparable within an allelic series)

## ACTATACG
SIX6 [1]
  binding signal: 10 upbm affinity estimate (log intensity, higher = more binding, comparable within an allelic series)
SIX6 [2]
  binding signal: 10 upbm affinity estimate (log intensity, higher = more binding, comparable within an allelic series)
SIX6 [5]
  binding signal: 10.1 upbm affinity estimate (log intensity, higher = more binding, comparable within an allelic series)
SIX6 [6]
  binding signal: 9.95 upbm affinity estimate (log intensity, higher = more binding, comparable within an allelic series)
SIX6 [3]
  binding signal: 10 upbm affinity estimate (log intensity, higher = more binding, comparable within an allelic series)
SIX6 [7]
  binding signal: 10 upbm affinity estimate (log intensity, higher = more binding, comparable within an allelic series)
SIX6 [8]
  binding signal: 10.1 upbm affinity estimate (log intensity, higher = more binding, comparable within an allelic series)
SIX6 [4]
  binding signal: 9.99 upbm affinity estimate (log intensity, higher = more binding, comparable within an allelic series)

## AAGGTATC
SIX6 [1]
  binding signal: 11.1 upbm affinity estimate (log intensity, higher = more binding, comparable within an allelic series)
SIX6 [2]
  binding signal: 11 upbm affinity estimate (log intensity, higher = more binding, comparable within an allelic series)

## GATCTTCA
SIX6 [1]
  binding signal: 10.3 upbm affinity estimate (log intensity, higher = more binding, comparable within an allelic series)
SIX6 [2]
  binding signal: 10.3 upbm affinity estimate (log intensity, higher = more binding, comparable within an allelic series)
SIX6 [9]
  binding signal: 9.68 upbm affinity estimate (log intensity, higher = more binding, comparable within an allelic series)
SIX6 [6]
  binding signal: 10.3 upbm affinity estimate (log intensity, higher = more binding, comparable within an allelic series)
SIX6 [10]
  binding signal: 10.4 upbm affinity estimate (log intensity, higher = more binding, comparable within an allelic series)
SIX6 [7]
  binding signal: 10.2 upbm affinity estimate (log intensity, higher = more binding, comparable within an allelic series)
SIX6 [8]
  binding signal: 10.3 upbm affinity estimate (log intensity, higher = more binding, comparable within an allelic series)

## ATCCTAAT
SIX6 [1]
  binding signal: 10.2 upbm affinity estimate (log intensity, higher = more binding, comparable within an allelic series)
SIX6 [2]
  binding signal: 10.2 upbm affinity estimate (log intensity, higher = more binding, comparable within an allelic series)
SIX6 [5]
  binding signal: 10.1 upbm affinity estimate (log intensity, higher = more binding, comparable within an allelic series)
SIX6 [11]
  binding signal: 10.2 upbm affinity estimate (log intensity, higher = more binding, comparable within an allelic series)
SIX6 [6]
  binding signal: 10.2 upbm affinity estimate (log intensity, higher = more binding, comparable within an allelic series)
SIX6 [10]
  binding signal: 10.5 upbm affinity estimate (log intensity, higher = more binding, comparable within an allelic series)
SIX6 [3]
  binding signal: 10.2 upbm affinity estimate (log intensity, higher = more binding, comparable within an allelic series)
SIX6 [7]
  binding signal: 10.1 upbm affinity estimate (log intensity, higher = more binding, comparable within an allelic series)
SIX6 [8]
  binding signal: 10.2 upbm affinity estimate (log intensity, higher = more binding, comparable within an allelic series)
SIX6 [4]
  binding signal: 10.2 upbm affinity estimate (log intensity, higher = more binding, comparable within an allelic series)

## GGATAGTA
SIX6 [1]
  binding signal: 10.4 upbm affinity estimate (log intensity, higher = more binding, comparable within an allelic series)
SIX6 [2]
  binding signal: 10.3 upbm affinity estimate (log intensity, higher = more binding, comparable within an allelic series)
SIX6 [9]
  binding signal: 9.87 upbm affinity estimate (log intensity, higher = more binding, comparable within an allelic series)
SIX6 [5]
  binding signal: 10.3 upbm affinity estimate (log intensity, higher = more binding, comparable within an allelic series)
SIX6 [12]
  binding signal: 10.2 upbm affinity estimate (log intensity, higher = more binding, comparable within an allelic series)
SIX6 [6]
  binding signal: 10.4 upbm affinity estimate (log intensity, higher = more binding, comparable within an allelic series)
SIX6 [10]
  binding signal: 10.6 upbm affinity estimate (log intensity, higher = more binding, comparable within an allelic series)
SIX6 [7]
  binding signal: 10.3 upbm affinity estimate (log intensity, higher = more binding, comparable within an allelic series)
SIX6 [8]
  binding signal: 10.4 upbm affinity estimate (log intensity, higher = more binding, comparable within an allelic series)
SIX6 [4]
  binding signal: 10.3 upbm affinity estimate (log intensity, higher = more binding, comparable within an allelic series)

## CCCCCTTC
HOXA7 [13]
  binding signal: 7.86 upbm affinity estimate (log intensity, higher = more binding, comparable within an allelic series)
PROP1 [14]
  binding signal: 6.16 upbm affinity estimate (log intensity, higher = more binding, comparable within an allelic series)
PROP1 [15]
  binding signal: 5.96 upbm affinity estimate (log intensity, higher = more binding, comparable within an allelic series)
PROP1 [16]
  binding signal: 5.76 upbm affinity estimate (log intensity, higher = more binding, comparable within an allelic series)
HOXA7 [17]
  binding signal: 8.09 upbm affinity estimate (log intensity, higher = more binding, comparable within an allelic series)

## GATCCCCC
SIX6 [9]
  binding signal: 9.3 upbm affinity estimate (log intensity, higher = more binding, comparable within an allelic series)

## GGATCACA
SIX6 [11]
  binding signal: 10.9 upbm affinity estimate (log intensity, higher = more binding, comparable within an allelic series)

## CCCCAGGC
NKX2-6 [18]
  binding signal: 9.25 upbm affinity estimate (log intensity, higher = more binding, comparable within an allelic series)
HOXD13 [19]
  binding signal: 9.43 upbm affinity estimate (log intensity, higher = more binding, comparable within an allelic series)
HOXD13 [20]
  binding signal: 9.37 upbm affinity estimate (log intensity, higher = more binding, comparable within an allelic series)
HOXD13 [21]
  binding signal: 9.53 upbm affinity estimate (log intensity, higher = more binding, comparable within an allelic series)

## CCCGACGC
HOXD13 [19]
  binding signal: 9.45 upbm affinity estimate (log intensity, higher = more binding, comparable within an allelic series)
HOXD13 [20]
  binding signal: 9.26 upbm affinity estimate (log intensity, higher = more binding, comparable within an allelic series)
HOXD13 [21]
  binding signal: 9.49 upbm affinity estimate (log intensity, higher = more binding, comparable within an allelic series)

## GCCGGCCC
NKX2-6 [22]
  binding signal: 9.25 upbm affinity estimate (log intensity, higher = more binding, comparable within an allelic series)
NKX2-6 [23]
  binding signal: 9.24 upbm affinity estimate (log intensity, higher = more binding, comparable within an allelic series)

## GCCCCGAC
NKX2-6 [22]
  binding signal: 9.63 upbm affinity estimate (log intensity, higher = more binding, comparable within an allelic series)
NKX2-6 [23]
  binding signal: 9.35 upbm affinity estimate (log intensity, higher = more binding, comparable within an allelic series)

## AGATGATA
SIX6 [7]
  binding signal: 10.9 upbm affinity estimate (log intensity, higher = more binding, comparable within an allelic series)
SIX6 [4]
  binding signal: 10.9 upbm affinity estimate (log intensity, higher = more binding, comparable within an allelic series)

## CAGATATC
SIX6 [7]
  binding signal: 10.8 upbm affinity estimate (log intensity, higher = more binding, comparable within an allelic series)

## CCGAGAGG
PROP1 [14]
  binding signal: 6.47 upbm affinity estimate (log intensity, higher = more binding, comparable within an allelic series)
PROP1 [15]
  binding signal: 6.52 upbm affinity estimate (log intensity, higher = more binding, comparable within an allelic series)
PROP1 [16]
  binding signal: 6.64 upbm affinity estimate (log intensity, higher = more binding, comparable within an allelic series)

## ATACTAAC
SIX6 [8]
  binding signal: 10.1 upbm affinity estimate (log intensity, higher = more binding, comparable within an allelic series)

## CGCGCGCG
VAX1 [24]
  binding signal: 7.34 upbm affinity estimate (log intensity, higher = more binding, comparable within an allelic series)
VAX1 [25]
  binding signal: 7.38 upbm affinity estimate (log intensity, higher = more binding, comparable within an allelic series)
VAX1 [26]
  binding signal: 7.37 upbm affinity estimate (log intensity, higher = more binding, comparable within an allelic series)

## CAGCCTCC
NKX3-2 [27]
  binding signal: 10.7 upbm affinity estimate (log intensity, higher = more binding, comparable within an allelic series)
NKX3-2 [28]
  binding signal: 10.7 upbm affinity estimate (log intensity, higher = more binding, comparable within an allelic series)
